Experimental findings from PubChem BioAssay (Tox21) are described below.

“And” between values parts separate entries of the source, which are not always exact repeats. Equal entries are not always repeated. Results filed as inconclusive are left out. The source made the active and inactive calls. Unless noted, the call rests on the fitted dose curve; in most records, active means well fitted curve in the direction sought with a large enough effect in the repeat runs; inconclusive means weak or mixed curves; inactive means no such curve, though single readings can be large; an effect the other way counts as inactive or inconclusive.

Test [1] is described as follows: qHTS assay for small molecules that induce genotoxicity in human embryonic kidney cells expressing luciferase-tagged ATAD5 (AID 651632). Further: nearly all actives have a fitted effect of over 15% in size. A digest of the protocol:
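Concentration-response screen for ATAD5 upregulation in HEK293T luciferase reporter cells; 16 hr treatment at 37C, then luminescence after 30 min with Amplite at room temperature.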
(In qHTS, concentration-response curves come from the screen itself.)

The nature of test [2]: qHTS assay for small molecule agonists of the p53 signaling pathway - cell viability (AID 651633; calls by dose curve;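 further: p53RE-bla HCT reporter cells with a stable beta-lactamase p53 reporter; series mostly up to about 83 µM; nearly all actives have a fitted effect of over 30% in size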). A digest of the protocol:
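p53RE-bla cells were treated with compound for 16 hours at 37 C. Cytotoxicity was then measured as CellTiter-Glo luminescence after 30 min at room temperature.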

Test [3] in a line: qHTS assay for small molecule disruptors of the mitochondrial membrane potential - cell viability (AID 720634; calls by dose curve; further: nearly all actives have a fitted effect of over 20% in size; further: potency means the concentration at half of the fitted maximal effect). A digest of the protocol: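 In this qHTS format, HepG2 cells plated overnight were pinned with compound, incubated 1 hr, and assayed for ATP luminescence with CellTiter-Glo after m-MPI dye addition.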
Test [4] is described as follows: qHTS assay to test for compound auto fluorescence at 590 nm (red) in HepG2 cells (AID 720674). A digest of the protocol: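 HepG2 cells, 2,000 per well in MEM with 10% FBS, attached overnight at 37 C, then got 23 nL compound or DMSO. After 1 hr at 37 C, 5% CO2, red fluorescence was read at 540/590 nm against Rose Bengal sodium as reference.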
Test [5] is described as follows: qHTS assay to test for compound auto fluorescence at 535 nm (green) in HepG2 cells (AID 720675).
The nature of test [6]: qHTS assay to test for compound auto fluorescence at 460 nm (blue) in HEK293 cells (AID 720678). A digest of the protocol:
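Blue-channel (Ex/Em 405/460 nm) intensity measured in HEK293 cultures after overnight compound exposure at 37C; signal expressed relative to triamterene. Cells plated 2,000 per well in 10% dialyzed FBS medium and allowed 4-5 hr to attach.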

The nature of test [7]: qHTS assay to test for compound auto fluorescence at 590 nm (red) in HEK293 cells (AID 720679). The procedure, abridged:
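Red-channel autofluorescence (Ex/Em 540/590 nm; Rose Bengal sodium reference) was measured after overnight 37C, 5% CO2 exposure of attached HEK293 cells, 2,000 per well in medium with 10% dialyzed FBS.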

Test [8] can be described thus: qHTS assay to test for compound auto fluorescence at 460 nm (blue) in HEK293 cell free culture (AID 720681). The procedure, abridged:
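Compounds were added to cell-free DMEM with 10% FBS and fluorescence read directly. The blue channel used 405 nm excitation and 460 nm emission, with triamterene as the reference fluorophore.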

Test [9] is described as follows: qHTS assay to test for compound auto fluorescence at 535 nm (green) in HEK293 cell free culture (AID 720682). A digest of the protocol:
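No cells present: wells hold DMEM supplemented with 10% FBS, into which compound or vehicle is pinned. Green emission is then recorded (485 nm excitation, 535 nm emission) and scaled to fluorescein.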

Test [10] is described as follows: qHTS assay to test for compound auto fluorescence at 590 nm (red) in HEK293 cell free culture (AID 720683). The procedure, abridged: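 Cell-free wells of DMEM with 10% FBS received compound, and intrinsic fluorescence was read at excitation/emission 540/590 nm. Values expressed as equivalence to Rose Bengal sodium.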
Test [11] can be described thus: qHTS assay to test for compound auto fluorescence at 590 nm (red) in HepG2 cell free culture (AID 720684). A digest of the protocol:
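Auto fluorescence equivalency versus Rose Bengal sodium, red channel Ex/Em 540/590 nm; compounds in cell-free MEM/10% FBS; DMSO vehicle control.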

Test [12] is described as follows: qHTS assay to test for compound auto fluorescence at 460 nm (blue) in HepG2 cell free culture (AID 720685). The procedure, abridged: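 Cell-free plates of MEM plus 10% FBS received 23 nL compound or DMSO vehicle; blue-channel (405/460 nm) intensity scored against triamterene as reference fluorophore.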
A short description of test [13]: qHTS assay to test for compound auto fluorescence at 460 nm (blue) in HepG2 cells (AID 720687). The procedure, abridged:
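HepG2 cells in MEM with 10% FBS, attached overnight at 37 C, were exposed to compound or DMSO for 1 hr at 37 C, 5% CO2. Blue fluorescence was read at 405/460 nm, with triamterene as reference fluorophore.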

Test [14] addresses Glucocorticoid receptor (Homo sapiens) (UniProt P04150). Nature of the test: qHTS assay to identify small molecule agonists of the glucocorticoid receptor (GR) signaling pathway (AID 720691; active means well fitted activation curve with a large enough effect in the signal ratio in the repeat runs, not every such curve was filed as active; the % refers to the signal ratio). A digest of the protocol: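 Measures GR pathway activation through a GRE-beta-lactamase reporter stably integrated in HeLa cells, with 18 h compound treatment at 37 C and fluorescence detection using a FRET substrate.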

Test [15] shares this target. The test is described as follows: qHTS assay to identify small molecule antagonists of the glucocorticoid receptor (GR) signaling pathway (AID 720692; active means well fitted inhibition curve with a large enough effect in the signal ratio in the repeat runs, not every such curve was filed as active; the % refers to the signal ratio; further: potency means the concentration at half of the fitted maximal effect). A digest of the protocol: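 Tox21 10K library screened in concentration-response for blockade of dexamethasone (5 nM final)-induced GRE-bla reporter activity in HeLa cells; 18 h treatment, fluorescence read.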
Test [16] in a line: qHTS assay for small molecule disruptors of the mitochondrial membrane potential (AID 720635). Further: potency means the concentration at half of the fitted maximal effect. The procedure, abridged:
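HepG2 cells exposed to compound 1 hr at 37C, then Mito-MPS dye 30 min. Ratio read of aggregate (540/590 nm) versus monomer (490/535 nm) fluorescence.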

A short description of test [17]: qHTS assay to test for compound auto fluorescence at 535 nm (green) in HEK293 cells (AID 720680).
Test [18] is described as follows: qHTS assay to test for compound auto fluorescence at 535 nm (green) in HepG2 cell free culture (AID 720686).
Test [19] in a line: qHTS assay for small molecules that induce genotoxicity in human embryonic kidney cells expressing luciferase-tagged ATAD5 - cell viability (AID 651634; calls by dose curve; further: nearly all actives have a fitted effect of over 25% in size). A digest of the protocol: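 15.5 hr compound or vehicle exposure of HEK293T cells expressing luciferase-tagged ATAD5 at 37C; live-cell protease activity is read by fluorescence after 30 min of CellTiter-Fluor.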

Chain of Glucocorticoid receptor (Homo sapiens) (P04150 whole entry, looked up): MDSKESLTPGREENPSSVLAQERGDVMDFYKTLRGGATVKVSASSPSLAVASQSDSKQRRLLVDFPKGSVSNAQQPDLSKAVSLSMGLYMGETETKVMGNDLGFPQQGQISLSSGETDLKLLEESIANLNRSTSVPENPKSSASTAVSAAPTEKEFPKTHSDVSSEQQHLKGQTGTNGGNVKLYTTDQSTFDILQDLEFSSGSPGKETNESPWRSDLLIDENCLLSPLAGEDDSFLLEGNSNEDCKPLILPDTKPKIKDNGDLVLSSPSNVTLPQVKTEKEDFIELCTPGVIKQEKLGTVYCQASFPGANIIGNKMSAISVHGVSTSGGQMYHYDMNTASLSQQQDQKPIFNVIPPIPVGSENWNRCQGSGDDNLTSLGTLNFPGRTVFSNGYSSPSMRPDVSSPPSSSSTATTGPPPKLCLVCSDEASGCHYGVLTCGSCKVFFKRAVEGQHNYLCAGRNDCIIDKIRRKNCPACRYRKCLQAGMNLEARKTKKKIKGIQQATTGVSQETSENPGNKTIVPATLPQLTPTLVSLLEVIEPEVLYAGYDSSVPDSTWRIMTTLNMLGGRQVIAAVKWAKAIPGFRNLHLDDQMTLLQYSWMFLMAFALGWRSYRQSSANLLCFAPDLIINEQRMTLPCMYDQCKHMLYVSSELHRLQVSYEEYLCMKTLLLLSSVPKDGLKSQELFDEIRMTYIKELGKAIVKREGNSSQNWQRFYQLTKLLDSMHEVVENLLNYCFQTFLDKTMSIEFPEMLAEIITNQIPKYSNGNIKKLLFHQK

As to `CNC(=O)O/N=C(\C)SC`, the Potency entry in test [1], in [2], in test [3] and in test [15] was “inactive” throughout. The compound was called inactive in test [4], in test [5], in [6], in test [7], in test [8] and in test [9]. The outcome in test [10], in [11], in [12], in [13] and in [14] was inactive.

With `COc1cc(C[C@@H](C)N)c(OC)cc1C`, the Potency result in [1], in test [2], in test [16] and in [15] was “inactive” each time. The compound was called inactive in test [4], in test [5], in test [7], in test [17], in [8] and in test [9]. For the same compound, the result in test [10], in test [11], in [12], in test [18], in test [13] and in test [14] was inactive.

Turning to `CCC(=O)c1ccccc1`, the Potency entry in test [1], in test [19] and in [3] was “inactive” throughout. The compound was called inactive in test [4], in [5], in test [6], in test [7], in test [17] and in test [8]. Moreover, the compound was classed as inactive in test [9], in test [10], in [11], in test [12], in [18] and in test [13].

As to `C[C@H]1CCC[C@H](O)CCCCCc2cc(O)cc(O)c2C(=O)O1`, the Potency result in test [1] is “inactive”. In addition, the Potency was 26.6 µM (active) in test [3]; 9.44 µM (active) and 6.91 µM (active) in [16]. For the same compound, the compound was called inactive in test [4], in [5], in test [6], in test [7], in test [17] and in [8]. For the same compound, the compound was classed as inactive in [10], in test [11], in test [12], in test [18], in [13] and in test [14].

As to `COc1cc(OC)nc(NC(=O)NS(=O)(=O)c2ncccc2OCC(F)(F)F)n1`, the Potency result in test [1], in [19], in [3], in test [16] and in test [15] was “inactive” in each case. Besides, the compound was classed as inactive in test [4], in [5], in test [6], in [7], in [17] and in test [8]. Besides, the compound was called inactive in test [9], in [10], in [11], in [18], in test [13] and in test [14].

With `CN1C(=S)CN=C(c2ccccc2)c2cc(Cl)ccc21`, the Potency result in test [19] and in test [3] was “inactive” each time. Also, the outcome in test [4], in test [5], in [6], in test [7], in test [8] and in [9] was inactive. The compound was classed as inactive in test [10], in test [11], in [12], in test [18], in [13] and in test [14]. Also, in test [15], the Potency was 12 µM (active).

In the case of `CCC(C)(C)c1cc(-n2nc3ccccc3n2)c(O)c(C(C)(C)CC)c1`, the Potency result in test [2], in test [3] and in test [16] was “inactive” each time. For the same compound, the compound was classed as inactive in test [4], in test [5], in test [6], in [7], in test [17] and in [8]. The compound was called inactive in [9], in test [10], in [11], in test [12], in test [13] and in test [14].

`C[C@]12CC[C@H]3[C@@H](CC=C4C[C@@H](O)CC[C@@]43C)[C@@H]1CC[C@@H]2O`: the Potency result in test [2] and in test [19] was “inactive” throughout. The result in [4], in [5], in test [6], in test [7], in [17] and in test [8] was inactive. The compound was classed as inactive in [9], in test [10], in [11], in test [12], in test [13] and in test [14].

On to `O=C(O)C(Br)CBr` (stereo not drawn), for which the Potency result in test [19], in test [3], in [16] and in test [15] was “inactive” throughout. Moreover, the call in [4], in test [5], in test [6], in test [7], in test [8] and in test [9] was inactive. Also, the compound was classed as inactive in test [10], in test [11], in test [12], in test [18], in test [13] and in [14].
